Among the data in the supplement of paper PMC10646978 are NF-kB reporter, IRF reporter and viability score values, retold here.

± gives the standard deviation.

Settings in all cases: modulator concentration 10 µM
For test [1], the system named is RAW-Dual (murine macrophage reporter line). Briefly: NF-kB reporter (SEAP) activity fold change vs agonist alone; higher = enhanced NF-kB activity. The method, boiled down: (§1)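 RAW-Dual murine macrophage reporter cells were plated at 50 000 per well in 384-well plates, pin-transferred compound to 10 μM final, and pre-incubated for 1 hour at 37 °C before a PRR agonist was added and the cells incubated overnight. NF-κB activity was read from supernatant SEAP with QUANTI-Blue at 620 nm absorbance, and IRF activity from Lucia luciferase with QUANTI-Luc by luminescence. Each signal was expressed as fold change by dividing by the mean agonist-only control on the same plate. Two replicate plates were averaged, with errors obtained by propagation.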

The test system is the same in test [2]. Kind of test: IRF reporter (Lucia luciferase) activity fold change vs agonist alone; higher = enhanced IRF activity. The method, boiled down:
as §1

Test [3] shares this test system. Kind of test: viability score (confluency relative to resting cells, overnight) (fraction); higher = more viable, active = viable (0.7 or more). In a few lines:
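RAW-Dual macrophages in 384-well plates were treated overnight with compound at 10 μM final. IncuCyte imaging recorded confluency, and IncuCyte software built two confluency masks across every imaged well. The viability score expresses confluency relative to resting cells and was judged against a cutoff, which a compound met only if both masks exceeded 70% of resting cells.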

Where [4] appears, read: agonist: CpG ODN 1826 0.5 ug/mL.

For the molecule `Cc1ccccc1Oc1ccc(S(=O)(=O)N2CCCC2)cc1`, the NF-kB reporter amounted to 0.68 ± 0.03 in test [1] (setting [4]), 1.02 ± 0.14 in test [1] (agonist: LPS 0.1 ug/mL) and 0.922 ± 0.061 in test [1] (agonist: MPLA […]). Moreover, the results for the IRF reporter in test [2] (agonist: 3'3'-cGAMP 10 ug/mL), in test [2] (agonist: LPS 0.1 ug/mL) and in test [2] (agonist: MPLA […]) were 0.385 ± 0.018, 1.03 ± 0.14 and 1.22 ± 0.26, respectively. Moreover, the viability score in test [3] is 0.953 (active).

Take `CC(C)(O)c1ccccc1CC[C@@H](SCC1(CC(=O)O)CC1)c1cccc(/C=C/c2ccc3ccc(Cl)cc3n2)c1` [Prestw-1189]: the NF-kB reporter stood at 1.1 ± 0.084 in test [1] (setting [4]), 0.765 ± 0.056 in test [1] (agonist: LPS 0.1 ug/mL) and 1.04 ± 0.098 in test [1] (agonist: MPLA […]). In addition, the IRF reporter in test [2] (agonist: 3'3'-cGAMP 10 ug/mL) came out at 1.05 ± 0.048; in test [2] (agonist: LPS 0.1 ug/mL), 1.27 ± 0.16; in test [2] (agonist: MPLA […]), 1.41 ± 0.34. Further, the viability score in test [3] was 0.881 (active).

In the case of `N#Cc1c(-n2ncnc2-c2cccc([N+](=O)[O-])c2)sc2c1CCCC2`, the figures for the NF-kB reporter in test [1] (setting [4]), in test [1] (agonist: LPS 0.1 ug/mL) and in test [1] (agonist: MPLA […]) were 0.954 ± 0.063, 1.05 ± 0.085 and 0.932 ± 0.073, respectively. Further, the values for the IRF reporter in test [2] (agonist: 3'3'-cGAMP 10 ug/mL), in test [2] (agonist: LPS 0.1 ug/mL) and in test [2] (agonist: MPLA […]) were 0.932 ± 0.033, 1.46 ± 0.12 and 1.2 ± 0.15, respectively. The viability score in test [3] was 1 (active).

For the molecule `Cc1ccc(S(=O)(=O)N2CCN(C(C)C)CC2)cc1`, the NF-kB reporter in test [1] (setting [4]) was found to be 1.13 ± 0.11; in test [1] (agonist: LPS 0.1 ug/mL) it was 0.94 ± 0.14; in test [1] (agonist: MPLA […]) it was 1.01 ± 0.043. For the same molecule, the IRF reporter stood at 0.96 ± 0.17 in test [2] (agonist: 3'3'-cGAMP 10 ug/mL), 0.898 ± 0.037 in test [2] (agonist: LPS 0.1 ug/mL) and 0.994 ± 0.1 in test [2] (agonist: MPLA […]). Also, in test [3], the viability score was 0.996 (active).

Take `CC(CS)C(=O)N1CCCC1C(=O)O` (stereo unspecified): the NF-kB reporter in test [1] (setting [4]) is 0.96 ± 0.096; in test [1] (agonist: LPS 0.1 ug/mL), 0.932 ± 0.068; in test [1] (agonist: MPLA […]), 0.977 ± 0.18. Further, the IRF reporter in test [2] (agonist: 3'3'-cGAMP 10 ug/mL) came to 0.973 ± 0.03; in test [2] (agonist: LPS 0.1 ug/mL), 1.22 ± 0.12; in test [2] (agonist: MPLA […]), 1.33 ± 0.18. Also, the viability score in test [3] is 1.02 (active).

On to `COc1cc(NC(=O)COc2ccc(C(C)C)c(C)c2)c(OC)cc1Cl`, for which the NF-kB reporter is 0.818 ± 0.038 in test [1] (setting [4]), 1.04 ± 0.1 in test [1] (agonist: LPS 0.1 ug/mL) and 1.71 ± 0.75 in test [1] (agonist: MPLA […]). The IRF reporter was 1.01 ± 0.047 in test [2] (agonist: 3'3'-cGAMP 10 ug/mL), 1.25 ± 0.19 in test [2] (agonist: LPS 0.1 ug/mL) and 1.28 ± 0.39 in test [2] (agonist: MPLA […]). Further, the viability score in test [3] is 0.96 (active).

Consider `CS(=O)(=O)N(Cc1ccccc1)c1ccc(C(=O)NCCSCc2ccc(Cl)cc2)cc1`, for which the NF-kB reporter in test [1] (setting [4]) worked out at 0.924 ± 0.099; in test [1] (agonist: LPS 0.1 ug/mL), 0.976 ± 0.062; in test [1] (agonist: MPLA […]) it was 1.01 ± 0.097. Also, the IRF reporter in test [2] (agonist: 3'3'-cGAMP 10 ug/mL) was found to be 1.01 ± 0.028; in test [2] (agonist: LPS 0.1 ug/mL) it was 1.54 ± 0.25; in test [2] (agonist: MPLA […]) it was 1.13 ± 0.14. Moreover, the viability score in test [3] was 1.01 (active).

For the molecule `NC(=O)C1CCCN1c1ncccc1C(F)(F)F` (stereo unspecified), the NF-kB reporter was 1.16 ± 0.068 in test [1] (setting [4]), 1.09 ± 0.089 in test [1] (agonist: LPS 0.1 ug/mL) and 0.994 ± 0.028 in test [1] (agonist: MPLA […]). For the same molecule, the IRF reporter in test [2] (agonist: 3'3'-cGAMP 10 ug/mL) was 1.01 ± 0.088; in test [2] (agonist: LPS 0.1 ug/mL), 1.06 ± 0.063; in test [2] (agonist: MPLA […]), 1.01 ± 0.1. Further, the viability score in test [3] was 0.997 (active).

Consider `CC(=O)OC(OC(C)=O)c1ccc([N+](=O)[O-])cc1`, for which the NF-kB reporter in test [1] (setting [4]) turned out to be 1.16 ± 0.094; in test [1] (agonist: LPS 0.1 ug/mL) it was 1.06 ± 0.069; in test [1] (agonist: MPLA […]), 1 ± 0.035. In addition, the IRF reporter in test [2] (agonist: 3'3'-cGAMP 10 ug/mL) turned out to be 1 ± 0.17; in test [2] (agonist: LPS 0.1 ug/mL), 1.09 ± 0.1; in test [2] (agonist: MPLA […]), 1.09 ± 0.17. Also, the viability score in test [3] was 1 (active).

Take `O=S(=O)(c1cccc2ccccc12)n1nnc2ccccc21`: the NF-kB reporter in test [1] (setting [4]) came to 1.01 ± 0.092; in test [1] (agonist: LPS 0.1 ug/mL) it was 1.03 ± 0.068; in test [1] (agonist: MPLA […]), 1.05 ± 0.08. Besides, the IRF reporter in test [2] (agonist: 3'3'-cGAMP 10 ug/mL) was found to be 1.09 ± 0.29; in test [2] (agonist: LPS 0.1 ug/mL), 1.04 ± 0.065; in test [2] (agonist: MPLA […]), 0.995 ± 0.067. For the same molecule, in test [3], the viability score was 1 (active).

On to `Clc1ccc2c(c1)CCc1cccnc1C2=C1CCNCC1`, for which the NF-kB reporter in test [1] (setting [4]) was 0.345 ± 0.04; in test [1] (agonist: LPS 0.1 ug/mL) it was 0.654 ± 0.052; in test [1] (agonist: MPLA […]), 0.814 ± 0.048. Also, the IRF reporter was 0.505 ± 0.026 in test [2] (agonist: 3'3'-cGAMP 10 ug/mL), 0.81 ± 0.14 in test [2] (agonist: LPS 0.1 ug/mL) and 0.754 ± 0.15 in test [2] (agonist: MPLA […]). For the same molecule, the viability score in test [3] is 0.36 (inactive).

As to `O=C(CCCCCCNC(=O)c1cnc(N(c2ccccc2)c2ccccc2)nc1)NO`, the NF-kB reporter in test [1] (setting [4]) turned out to be 1.14 ± 0.067; in test [1] (agonist: LPS 0.1 ug/mL) it was 0.318 ± 0.026; in test [1] (agonist: MPLA […]), 0.797 ± 0.15. The IRF reporter in test [2] (agonist: 3'3'-cGAMP 10 ug/mL) came out at 0.954 ± 0.08; in test [2] (agonist: LPS 0.1 ug/mL) it was 2.78 ± 0.69; in test [2] (agonist: MPLA […]) it was 3.16 ± 1. In test [3], the viability score is 0.95 (active).

`CC(=O)C1=C(C)OC2(O)c3ccccc3C(=O)C12O` (stereo unspecified): the NF-kB reporter turned out to be 0.903 ± 0.11 in test [1] (setting [4]), 0.947 ± 0.089 in test [1] (agonist: LPS 0.1 ug/mL) and 1.23 ± 0.13 in test [1] (agonist: MPLA […]). For the same molecule, the IRF reporter in test [2] (agonist: 3'3'-cGAMP 10 ug/mL) was 0.831 ± 0.029; in test [2] (agonist: LPS 0.1 ug/mL), 1.02 ± 0.18; in test [2] (agonist: MPLA […]) it was 0.824 ± 0.12. Also, the viability score in test [3] was 0.945 (active).
